# Source: PubChem BioAssay (National Center for Advancing Translational Sciences (NCATS))
# Vaccinia Venus = vaccinia inhibition (Venus reporter). hit rate 0.46% among 330,000. AID 720580. Vaccinia virus Venus reporter expression, fluorescence. Potency, µM (titrated, usually from 36.5 µM), for the others: at the highest dose activity change, negative = inhibition, usual class: inhibitors; calls by dose curve; tested in A549 cells; also: % is scaled to controls: 0 for no effect and ±100 for the full control effect; nearly all actives have a fitted effect of over 30% in size
# Pf growth 96h = P. falciparum growth inhibition at 96 hour, primary screen for plastid delayed-death inhibitors; P. falciparum luciferase reporter growth, 96 h; Potency, µM (doses to about 28.7 µM), for the others: top-dose activity change, negative = inhibition, actives largely listed as inhibitors; hit rate 6.9% among 320,000; AID 504834; also: % is scaled to controls: 0 for no effect and ±100 for the full control effect
#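 Two-generation exposure (96 h) targets delayed-death phenotype. Reporter parasites carrying integrated firefly luciferase, in red cells at 2% hematocrit and 0.05% parasitemia final, kept at 37 C, 5% CO2; luminescence loss indicates inhibition.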
# HCV inh = inhibitors of hepatitis C virus infection | hit rate 3.4% among 340,000 | Potency, µM (highest dose often 41.8 µM), without a hit: at the top dose activity change, negative = inhibition, most hits filed as inhibitors | Huh7.5.1 HCVcc-Cre infection, luciferase reporter, 44 h | AID 651820; also: % is scaled to controls: 0 for no effect and ±100 for the full control effect
#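 Reporter virus HCVcc-Cre (~0.5 moi) infects cells exposed to compound; seeding density 1,000 cells/well with 4 h settling beforehand. Luminescence, 15 sec read, taken 44 h post-infection following a 15 min RT substrate incubation.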
# NS1 function inh = inhibitors of influenza NS1 protein function; Potency, µM (doses to about 46.1 µM), inactives show at the highest dose activity, positive = more growth; hit rate 0.4% among 270,000; AID 2326; calls by dose curve; also: actives are rising curves; nearly all actives have a fitted effect of over 50% in size
#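 Growth recovery, yeast-based: influenza A NS1 expressed in S. cerevisiae causes slow growth, and suppressors are detected by OD600. The parent strain without NS1 is used as positive control.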
# Vaccinia mCherry = vaccinia inhibition (mCherry reporter); Vaccinia virus mCherry reporter infection, fluorescence; Potency, µM (series often up to 36.5 µM), for inactives: at the highest dose activity change, negative = inhibition, hits mostly inhibitors; hit rate 0.63% among 310,000; AID 720579; calls by dose curve; tested in A549 cells; also: % is scaled to controls: 0 for no effect and ±100 for the full control effect; nearly all actives have a fitted effect of over 35% in size
# Pf growth 48h = P. falciparum growth inhibition at 48 hours (one generation); hit rate 5.9% among 310,000; Potency, µM (doses to about 28.7 µM), for inactives: at the highest dose activity change, negative = inhibition, most hits filed as inhibitors; P. falciparum luciferase growth in erythrocytes, 48 h; also: % is scaled to controls: 0 for no effect and ±100 for the full control effect
#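 In quantitative HTS format, infected erythrocytes bearing luciferase-reporter parasites were treated for a single generation at 37 C. Luminescence after adding detection reagent served as the growth measure.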
# Active calls of the source: *; i = inactive; ? = inconclusive; · = no result shown; [ ] = remark or other dose. Most compounds without a hit are left out; they make up all but 11% or so of the library. Unless noted, calls follow the shape of the dose curve; as a rule, active = well fitted inhibition curve with a large enough effect; inconclusive = small, poorly fitted or top-dose-only effect, or another doubt; inactive = no such curve, though single readings can be large or run the other way. Potency is read from the fitted curve at half-maximal effect.
SMILES,Vaccinia Venus,Pf growth 96h,HCV inh,NS1 function inh,Vaccinia mCherry,Pf growth 48h
COc1cc2c(cc1OC)C1(CCCC1)C(N)=C2C#N,?,?,3.16µM*,-6.1%,·,?
C/C(=N\NC(=O)c1ccc(CSc2nncn2C)cc1)c1ccc(Cl)cc1,-13.7%,?,?,12.8%,i,-6.4%
CCCCCC(=O)NNC1CC(=O)N(c2ccccc2)C1=O (stereo not given),9.6%,59.9%,11.2%,-1.5%,-3.7%,-11.5%
Cc1cccc(OCCCC(=O)NNC(=O)c2ccccn2)c1,·,1.65µM*,?,·,·,2.33µM*
O=C(NCc1cccnc1)/C(=C\c1ccc(-c2ccc(Cl)c(Cl)c2)o1)S(=O)(=O)c1ccccc1,11.2µM*,?,11.2µM*,?,?,?
COc1ccccc1NC(=O)N1CCC(c2nc3ccccc3o2)CC1,·,23.3µM*,12.5%,·,·,12.0%
CCN1CCN(C(=S)c2ccc(Cl)c(Cl)c2)CC1,·,-16.6%,-20.3%,-1.5%,·,·
COc1ccc(NC(C)=O)cc1NC(=O)c1cccc(C(F)(F)F)c1,1.5%,2.6%,-18.8%,2.4%,-1.3%,10.9%
CCCOc1ccc(CSCCNC(=S)Nc2ccccc2)cc1,-23.4%,?,?,-11.0%,i,13.1µM*
CCCCC(=O)N/N=C/c1ccc(-c2ccc([N+](=O)[O-])cc2)o1,-20.8%,9.28µM*,?,-3.4%,-26.2%,-23.9%
OC(COc1ccc(CNCCc2ccc(C(F)(F)F)cc2)cc1)CN1CCCCC1 (stereo not given),9.5%,9.6%,5.01µM*,5.0%,-12.7%,2.08µM*
O=C1CC(c2cccc(Cl)c2)CC(O)=C1C=NCCCO (stereo not given),-14.4%,23.2%,10.8%,-3.5%,?,-3.4%
COc1ccc(-c2nc(C#N)c(NCc3ccccc3Cl)o2)cc1,·,?,-17.8%,-8.4%,·,9.6%
CCCn1c(SCC(=O)N2c3ccccc3CCc3ccccc32)nc2c1c(=O)n(C)c(=O)n2C,·,i,?,1.3%,·,14.7µM*
Cc1cc(C)c2c(N)c(-c3nnc(SCc4ccc(Cl)cc4)n3C)sc2n1,-2.3%,20.9%,19.5%,2.6%,-3.2%,-4.4%
COC(=O)C1=C(C(=O)OC)SC(=C2C(=S)C(C)(C)N(C(=O)C(C)C)c3ccccc32)S1,-19.7%,·,-7.2%,-4.0%,i,?
COc1ccccc1C(=O)Nc1cc(Cl)ccc1O,3.6%,?,?,-11.3%,·,?
Cc1nnc(SCc2cnc(-c3ccc(C(C)C)cc3)s2)n1C,·,11.7µM*,12.3%,-8.1%,·,250.1%
O=C(Nc1nc(-c2ccccn2)cs1)c1ccco1,?,?,?,·,2.51µM*,?
CCOc1ccc(-n2ccnc(SCC(=O)NC3CCCC3)c2=O)cc1,-18.1%,-9.0%,6.4%,·,-3.8%,-7.4%
Cn1nc(-c2ccccn2)nc2c(=O)n(C)c(=O)nc1-2,·,2.94µM*,2µM*,-32.3%,·,2.94µM*
FC(F)(F)C(Oc1nc(NC2CCCCC2)nc(N2CCOCC2)n1)C(F)(F)F,·,?,?,-80.5%,·,11.7µM*
OCCN1CCN(CCOc2cccc(Cl)c2)CC1,-6.2%,1.65µM*,-11.8%,-51.6%,-10.3%,21.9%
Cc1cc(C)c2c(n1)nn1c(NCCN3CCOCC3)cc(C)nc21,·,1.4%,7.6%,1.5%,·,1.9%
CC1C(OC(=O)CCC(=O)NC(C)(C)CO)O[C@H]2OC3(C)CC[C@H]4[C@H](C)CCC1C24OO3 (stereo not given in full),-8.8%,?,?,-54.2%,i,?
COc1cc(NC(=O)c2ccccc2Cl)c2ncccc2c1,·,?,10µM*,-29.4%,·,-10.4%
CCCn1c(=O)c2sccc2n2c(CCCC(=O)NCc3ccccc3)nnc12,-2.0%,·,·,·,-4.0%,·
Clc1ccc(N2CCN(Cc3nnc(-c4ccc5c(c4)OCO5)o3)CC2)cc1,-9.7%,·,·,·,-9.6%,·
COP(=O)(/C=C(\Cl)c1ccccc1)/C=C(\Cl)c1ccccc1,·,-3.3%,4.0%,-0.7%,·,·
